From PubChem
PD-1 reverse act: activators reversing PD-1 mediated T-cell inhibition, primary screen, luminescence, primary human CD4 T cells, PD-L1 beads. 29,000 tested, under 10 active. activation, % (concentration not given with the values). AID 2316, 2010. CellTiter-Glo 96 h; call rule not given here;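 further: 0% = median vehicle wells and 100% = positive control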
U2OS ROS induce: ROS inducers in U2OS cancer cells, primary screen, cell-based, H2DCF-DA fluorescence; ROS induction (% of piperlongumine), % at 10 µM; 2% of 46,000 active; U2OS ROS induction; in the data active means ROS induction above about 79%, passing the limit was not always enough;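 further: 0% = DMSO vehicle median and 100% = reference compound median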
YB-1 expr inh: inhibitors of YB-1 gene expression, primary screen, cell-based, fluorescence | AID 434959, 2010 | 0.37% of 30,000 active | delta delta Cp (YB-1 minus CDIP) (concentration not given with the values) | U2OS, qRT-PCR YB-1 vs CDIP delta delta Cp, 16 h; stronger effect = higher value; zero = DMSO, each unit about twofold;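 active means delta delta Cp rounded down to an integer at or above 3, about 3 SD of DMSO wells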;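 further: higher means less YB-1 transcript or more CDIP transcript relative to DMSO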
NOMO-1 viab: NOMO-1 AML cell viability reduction, primary screen, STK33 inhibitor project, CellTiter-Glo luminescence. NOMO-1 AML viability, 72 h. inhibition, % (concentration not given with the values). 7.5% of 37,000 active. AID 2330, 2010; in the data active means inhibition above about 80%
* hit, by the source's call; ? = inconclusive; / = no result given. The entries come from a sample that favours hits as a whole.

SMILES | PD-1 reverse act | U2OS ROS induce | YB-1 expr inh | NOMO-1 viab
CC(Oc1ccc(C(C)(C)C)cc1)C(=O)NCc1ccco1 (configuration not stated) | 1 | -6 | / | 37
COc1ccc(S(=O)(=O)N(C)C[C@@H]2Oc3c(NC(=O)Nc4ccc(C(F)(F)F)cc4)cccc3C(=O)N([C@@H](C)CO)C[C@@H]2C)cc1 | -1 | 25 | -0.12 | 93*
O=C(NCc1cccs1)c1ccc2c(c1)N(Cc1ccccc1)C(=O)c1ccccc1S2 | / | 12 | / | /
COC(=O)CNC(=O)c1cn(-c2ccccc2)nc1-c1ccc(OC)cc1 | 0 | -13 | / | 113*
C[C@@H]1CN([C@H](C)CO)C(=O)c2cc(N(C)C)ccc2O[C@H]1CN(C)Cc1ccc(Cl)c(Cl)c1 | -3 | -3 | 0.064 | 97*
O=C(Nc1ccccc1)Nc1ccccc1 | -2 | -2 | -0.52 | 36
S=C(NCCc1ccccc1)NCCc1c[nH]c2ccccc12 | / | 1 | / | /
C[C@@H]1CCCCO[C@@H](CN(C)C(=O)Nc2ccc(C(F)(F)F)cc2)[C@@H](C)CN([C@H](C)CO)C(=O)c2cc(NS(=O)(=O)c3ccc(F)cc3)ccc2O1 | -8 | 82* | 0.48 | 110*
O=C(CCSCc1ccccc1Cl)NCc1ccccc1Cl | / | -4 | / | /
CSC(=O)OCC1=C[C@H](O)[C@@H]2C(C(=O)O)=CO[C@@H](OC3OC(CO)C(O)C(O)C3O)[C@H]12 (some centres not stated) | 2 | -9 | 4.1* | 18
CC(C)(C)c1ccc2c(c1)c1c3n2CCN(CCC#N)C3CCC1 (configuration not stated) | / | -10 | / | /
C[C@@H]1CN([C@@H](C)CO)C(=O)c2cc(NC(=O)Nc3ccc(C(F)(F)F)cc3)ccc2O[C@H]1CN(C)Cc1ccc2c(c1)OCO2 | -3 | -2 | -0.067 | 59
C[C@@H]1CN([C@H](C)CO)C(=O)Cc2cc(NC(=O)Nc3ccc(F)cc3)ccc2O[C@@H]1CN(C)Cc1ccc(Oc2ccccc2)cc1 | -6 | 40 | -0.32 | 114*
C[C@H]1CN([C@@H](C)CO)C(=O)Cc2cc(NC(=O)Cc3ccccc3)ccc2O[C@H]1CN(C)Cc1ccc(-c2ccccc2)cc1 | -2 | 21 | -0.15 | 99*
COc1cc(OC)c(NC(=O)Cc2ccccc2[N+](=O)[O-])cc1Cl | -1 | / | / | -14
COc1ccc(NC(=O)Nc2ccc3c(c2)C(=O)N([C@H](C)CO)C[C@H](C)[C@@H](CN(C)Cc2ccc(C(F)(F)F)cc2)O3)cc1 | -2 | 22 | -0.4 | 107*
Cn1c(=O)c2c(nc(NCCN)n2Cc2ccc(Cl)cc2)n(C)c1=O | 2 | 8 | / | 17
N#C/C(N=Cc1cccs1)=C(\C#N)NCc1ccccc1Sc1ccc(Cl)cc1 | 0 | 6 | -0.25 | 52
Oc1ccccc1-c1cc(-c2ccccc2O)nc(-c2ccccc2)n1 | / | 2 | / | /
C=C1C(=O)O[C@H]2C[C@H](C)[C@@H]3CC(=O)C(C)=C3C[C@H]12 | -9 | ? | -0.72 | 117*
CC(=O)OCC(=O)[C@@]12OC3(CCCC3)O[C@@H]1CC1C3CCC4=CC(=O)C=C[C@]4(C)[C@@]3(F)[C@@H](O)C[C@@]12C (some centres not stated) | / | 129* | -0.058 | 11
COc1ccc(-c2nc3ccccc3s2)cc1 | 0 | -5 | -0.054 | 72
COc1ccccc1OCC(=O)Nc1ccc(-c2nc3ccc(C)cc3[nH]2)cc1 | -8 | 24 | / | 110*
Cn1c(=O)c2ccccc2n(CC(=O)Nc2ccccc2[N+](=O)[O-])c1=O | / | / | / | -5
C[C@@H]1CN([C@@H](C)CO)C(=O)Cc2cc(NC(=O)CCCCCC(=O)Nc3ccccc3N)ccc2O[C@@H]1CN(C)CC1CCCCC1 | 1 | 12 | -0.16 | 136*
SMILES | PD-1 reverse act | U2OS ROS induce | YB-1 expr inh | NOMO-1 viab
CCCCc1c(C)c(C#N)c2nc3ccccc3n2c1NCCN1CCOCC1 | / | 96* | / | /
Cc1ccc(S(=O)(=O)Nc2ccc3c(c2)C(=O)N([C@@H](C)CO)C[C@H](C)[C@@H](CN(C)Cc2ccc(-c4ccccc4)cc2)O3)cc1 | 0 | 19 | 0.19 | 59
O=C(O)c1cccc(/C=N/NC(=O)c2ccccn2)c1 | / | -7 | -0.079 | /
Cc1oc(S(=O)(=O)N2CCCC2)cc1C(=O)NCc1ccc2c(c1)OCO2 | / | -5 | / | /
C=C1C(=O)O[C@@H]2/C=C(/C)[C@@H]3C/C=C(/C[C@@H](OC(=O)/C(=C/CO)CO)[C@@H]12)C[C@@](O)(C(C)C)C(=O)O3 | -10 | 27 | -0.11 | 107*
C[C@H](CO)N1C[C@H](C)[C@H](CN(C)C(=O)Nc2ccccc2)Oc2ccc(NC(=O)Nc3ccc(C(F)(F)F)cc3)cc2CC1=O | / | 5 | 0.019 | 92*
Cc1cc(C)c(C)c(S(=O)(=O)NCC(=O)Nc2ccc3c(c2)OCCO3)c1C | 2 | 3 | / | 4
CC1(C)CC(=O)C(C=NCCN2CCN(C(=O)Nc3ccc(Cl)c(Cl)c3)CC2)=C(O)C1 | / | -2 | / | /
COc1cc2c(c(OC)c1OC)C[C@H]1COC(=O)[C@@H]1Cc1c-2cc(OC)c(OC)c1OC | / | 42 | 1.1 | /
C[C@H](CO)N1C[C@H](C)[C@@H](CN(C)Cc2ccc(Oc3ccccc3)cc2)Oc2c(NC(=O)c3cnccn3)cccc2C1=O | -7 | 134* | -0.61 | 106*
O=C1C2=C(NC(=S)NC2c2ccccc2)c2ccccc21 (configuration not stated) | -11 | 7 | -0.18 | 114*
COc1cccc(C(=O)NCCN=C2NS(=O)(=O)c3ccccc32)c1 | -1 | 3 | / | 6
C[C@H](CO)N1C[C@H](C)[C@H](CN(C)CC2CC2)Oc2ccc(NC(=O)CCCCCC(=O)Nc3ccccc3N)cc2CC1=O | -1 | -13 | -0.96 | 140*
C[C@@H]1CCCCO[C@@H](CN(C)C(=O)Nc2cccc3ccccc23)[C@@H](C)CN([C@H](C)CO)C(=O)c2cc(NC(=O)Cc3ccccc3)ccc2O1 | 3 | 177* | 0.2 | 72
O=C(O)C1C2C=CC(C2)C1C(=O)Nc1nc2ccc(Br)cc2s1 (configuration not stated) | / | 2 | / | /
CCN(CC)CC(O)Cn1c(C)c(-c2ccccc2)c2cc([N+](=O)[O-])ccc21 (configuration not stated) | / | / | / | 94*
CC(O)CC(=O)c1cc(O)ccc1O (configuration not stated) | 2 | -4 | 4.6* | -1
